This assay is described as follows: Vibrio cholerae motility inhibitors, OD read-out (AID 588778). The conditions noted are these: stronger effect = higher value.
The mark [1] stands for this setting: measured here: bacterial viability at 10 ug/mL.

Hit rate of the full screen: of about 10,000 compounds, fewer than 10 were called active. How the calls were made is not given here. Only a sample is shown.

As a reminder, the inhibition is the drop in the measured response relative to a control, in per cent. As for `O=C(NCCSCc1ccco1)Nc1ccccc1`, the inhibition was 22.3% (inactive) (concentration not given here) and 0.29% under setting [1].

On to `O=C(CSCc1ccc([N+](=O)[O-])cc1)N1CCN(c2cccc(Cl)c2)CC1`, for which the inhibition runs as follows: (concentration not given here) -5.85% (inactive); under setting [1], -3.47%.

Take `Cc1cc2[nH]c(=S)n(Cc3ccccc3Cl)c2cc1C`: the inhibition runs as follows: (concentration not given here) -26.6% (inactive); under setting [1], -12.9%.

For the compound `O=C(NC(=O)C(Cl)(Cl)Cl)NC1CCCC1`, the inhibition runs as follows: (concentration not given here) -16.4% (inactive); under setting [1], 3.96%.

On to `O=C(NC(=S)Nc1ccccc1C(=O)NC1CCCCC1)c1ccco1`, for which the inhibition runs as follows: (concentration not given here) 3.43% (inactive); under setting [1], 7.92%.

`CCn1ccc(C(=O)Nc2ccc(C(F)(F)F)cc2Cl)n1`: the inhibition runs as follows: (concentration not given here) -7.69% (inactive); under setting [1], -1.52%.

For the compound `Cc1cc(N2C(=O)CC(Cc3ccc(Cl)cc3)C2=O)no1` (stereo not given), the inhibition is 1.86% (inactive) (concentration not given here) and -6.9% under setting [1].

Consider `O=C(CC(NC(=S)Nc1ccccc1)c1ccccc1)c1ccccc1` (stereo not given), for which the inhibition is 15.4% (inactive) (concentration not given here) and 5.66% under setting [1].

For the compound `CC(C)C(C(=O)O)c1ccc([N+](=O)[O-])cc1` (stereo not given), the inhibition is 6.16% (inactive) (concentration not given here) and -2.35% under setting [1].

On to `COc1ccc([N+](=O)[O-])cc1CSc1ccccn1`, for which the inhibition runs as follows: (concentration not given here) -1.69% (inactive); under setting [1], -0.75%.

As to `CC(C)CNC(=S)NNC(=O)CC(C)O` (stereo not given), the inhibition is 52.6% (inactive) (concentration not given here) and 22.3% under setting [1].

Take `CSCCC(C(=O)O)n1c(-c2ccc3ccccc3n2)n[nH]c1=S` (stereo not given): the inhibition runs as follows: (concentration not given here) -9.7% (inactive); under setting [1], -4.1%.

Regarding `Cc1ccc(C(C)C)c(OCCSc2nc3ccccc3n2CC(O)CO)c1` (stereo not given), the inhibition (concentration not given here) is 6.25% (inactive) and the inhibition under setting [1] was -5.04%.

As for `O=C(O)CCn1c2ccccc2c2ccccc21`, the inhibition reads like this: (concentration not given here) 15.5% (inactive); under setting [1], -1.8%.

Regarding `COc1ccc(NC(=O)c2cc(S(=O)(=O)N3CCOCC3)c(Cl)cc2Cl)c([N+](=O)[O-])c1`, the inhibition by setting is: (concentration not given here) -16.3% (inactive); under setting [1], -8.39%.

Turning to `O=C(NCc1ccc(Cl)c(Cl)c1)c1ccc(Br)o1`, the inhibition runs as follows: (concentration not given here) 20.3% (inactive); under setting [1], 4.03%.

Consider `COc1ccc2cnn(-c3ccccc3)c(=O)c2c1OC`, for which the inhibition runs as follows: (concentration not given here) 12% (inactive); under setting [1], 4.55%.

Consider `CCOc1cc(C(=S)N2CC(C)OC(C)C2)cc(I)c1OCC(=O)N1CCCC1` (stereo not given), for which the inhibition reads like this: (concentration not given here) 11% (inactive); under setting [1], 5.69%.

For `CC(C)(O)C#Cc1ccc(C(=O)NC2CCCCC2)cc1`, the inhibition is, setting by setting: (concentration not given here) 12.9% (inactive); under setting [1], 20.2%.

Take `Cc1cc(=O)[nH]c2c1cnn2Cc1ccccc1`: the inhibition by setting is: (concentration not given here) 49.6% (inactive); under setting [1], 17.8%.

Regarding `Cc1c(NC(=O)C2CC(c3c(F)cccc3Cl)=NO2)c(=O)n(-c2ccccc2)n1C` (stereo not given), the inhibition runs as follows: (concentration not given here) 0.12% (inactive); under setting [1], -4.39%.

As to `CC1(C(=O)NN2CCOCC2)CC1(Cl)Cl` (stereo not given), the inhibition is, setting by setting: (concentration not given here) 1.9% (inactive); under setting [1], -3.31%.

Turning to `CC(=O)c1cccc(NC(=O)C2CC(=O)N(Cc3ccccc3)C2)c1` (stereo not given), the inhibition is -14% (inactive) (concentration not given here) and -3.46% under setting [1].

In the case of `C#CCOc1c(Br)cc(/C=C/[N+](=O)[O-])cc1OC`, the inhibition is 33.7% (inactive) (concentration not given here) and 7.02% under setting [1].

In the case of `COc1ccc(C(=O)NCc2ccoc2C(=O)O)cc1`, the inhibition runs as follows: (concentration not given here) 16.5% (inactive); under setting [1], 8.04%.

(Values after PubChem BioAssay AID588778 (Southern Research Institute, 2011).)
